NS1 inh: qHTS Assay for Inhibitors of Influenza NS1 Protein Function. hit rate 0.4% among 270,000. Potency, µM (doses to about 46.1 µM); calls by dose curve; note: actives are rising curves; nearly all actives have a fitted effect of over 50% in size
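In this qHTS, NS1 from influenza A is expressed in budding yeast, where it slows growth. Cells are switched from glucose to 2% galactose medium (pH 6.0, -URA), treated with compound, and growth recovery is read at OD600.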
HCV inhibitor: qHTS Assay for Inhibitors of Hepatitis C Virus (HCV) | Huh7.5.1 HCVcc-Cre infection, luciferase reporter, 44 h | hit rate 3.4% among 340,000 | Potency, µM (top dose mostly 41.8 µM), most hits filed as inhibitors | AID 651820, 2012
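1,000 cells/well; 4 h culture; + compound; + HCVcc-Cre (~0.5 moi); 44 h; luciferase substrate, RT 15 min; read 15 sec.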
VACV Venus inh: qHTS for Stage-Specific Inhibitors of Vaccinia Orthopoxvirus: Venus Reporter Primary qHTS; Vaccinia virus Venus reporter expression, fluorescence; Potency, µM (doses to about 36.5 µM), usual class: inhibitors; hit rate 0.46% among 330,000; AID 720580, 2013; calls by dose curve; tested in A549 cells; note: nearly all actives have a fitted effect of over 30% in size
Pf growth 96h: Primary qHTS for delayed death inhibitors of the malarial parasite plastid, 96 hour incubation | Potency, µM (doses to about 28.7 µM), usual class: inhibitors | hit rate 6.9% among 320,000 | P. falciparum luciferase reporter growth, 96 h
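P. falciparum expressing integrated firefly luciferase grown in erythrocytes (2% hematocrit, 0.05% parasitemia final) with compounds for 96 hours at 37 C, 5% CO2. Growth inhibition read as loss of luminescence after adding luciferase detection reagent.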
Vaccinia mCherry: qHTS for Stage-Specific Inhibitors of Vaccinia Orthopoxvirus: mCherry Reporter Primary qHTS. Vaccinia virus mCherry reporter infection, fluorescence. AID 720579, 2013. hit rate 0.63% among 310,000. Potency, µM (highest dose often 36.5 µM), usual class: inhibitors; calls by dose curve; tested in A549 cells; note: nearly all actives have a fitted effect of over 35% in size
Pf growth 48h: Primary qHTS for delayed death inhibitors of the malarial parasite plastid, 48 hour incubation. P. falciparum luciferase growth in erythrocytes, 48 h. Potency, µM (titrated, usually from 28.7 µM), usual class: inhibitors. hit rate 5.9% among 310,000. AID 504832, 2011
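Compounds are pin-transferred into medium, infected erythrocytes (2% hematocrit, 0.1% parasitemia final) are added, and plates sit one parasite generation at 37 C in 5% CO2. Detection reagent is then added and luminescence measured.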
A number is an active result; 0 = inactive; ? = inconclusive; - = not tested or not shown; [ ] = dose if it differs, or a comment. A selection: hits, their analogues and other compounds. The true share with any hit is near 11%. Unless noted, calls come from the whole dose curve; as a rule, active = well fitted inhibition curve with a large enough effect; inconclusive = small, poorly fitted or top-dose-only effect, or another doubt; inactive = no such curve, though single readings can be large or run the other way.

SMILES | NS1 inh | HCV inhibitor | VACV Venus inh | Pf growth 96h | Vaccinia mCherry | Pf growth 48h
CN(CC(=O)Nc1ccc(Cl)c(C(F)(F)F)c1)S(=O)(=O)c1cnc[nH]1 | - | - | 0 | - | 0 | -
CCOC(=O)CSc1nc2c(sc(=S)n2-c2ccc(OCC)cc2)c(=O)[nH]1 | - | 0 | 0 | ? | 0 | ?
O=C1C=C2C(=CCOC2O)O1 (configuration not stated) | - | - | 11µM | - | 11µM | -
O=C(CSc1nnc(-c2ccc(C(F)(F)F)cn2)o1)Nc1cccc(Cl)c1 | 0 | 0 | 0[7.34 µM] | 0 | 0[7.34 µM] | 0
CC(Nc1nc(-c2ccc(F)cc2)cs1)c1nc2cc(Cl)c(Cl)cc2n1CCOCCO (configuration not stated) | - | 0 | ? | - | ? | -
COc1ccc(NCc2nnc(SCC(=O)NCc3ccccc3)n2-c2ccccc2OC)cc1 | 0 | ? | 0 | 0 | 0[1.46 µM] | ?
COc1ccc(C2Nc3cccc4cccc(c34)N2)cc1Br | 0 | 0 | 0 | ? | 0 | 10.4µM
O=C(COC(=O)c1sc2ccccc2c1Cl)NC1CCCCC1 | 0 | 0 | 0 | 0 | 0 | 0
O=C1CS/C(=N/N=C2CCCC2)N1 | - | 0 | 0 | 3.3µM | 0 | 0
O=C1C=C(Nc2ccccc2)C(=O)c2ccccc21 | 0 | 0 | ? | 2.33µM | 0 | ?
CC(C)(C)C1CCc2c(sc(NC(=O)C3c4ccccc4Oc4ccccc43)c2C(N)=O)C1 (configuration not stated) | - | - | 0 | - | 0 | -
C=CCCN(Cc1ccccc1)S(=O)(=O)c1cc(Br)ccc1Br | - | 0 | 0 | 0 | 0 | 13µM
COc1ccc(NS(=O)(=O)c2c(F)cc(F)c(Cl)c2F)cc1S(=O)(=O)N1CCCCC1 | 0 | 0 | 5.6µM | 0 | 3.5µM | 0
Cc1ccc(C(=O)Nc2cccc(NC(=O)c3ccc(C)c([N+](=O)[O-])c3)n2)cc1[N+](=O)[O-] | 0 | ? | 0 | ? | 0 | 1.7µM
Cc1ccc2c(c1)-c1c(cnn1CC(=O)N(Cc1ccco1)C1CCCCC1)CO2 | 0 | 0 | 0 | 0 | 0 | ?
N#C/C(=C/c1ccc(Sc2nc3ccccc3[nH]2)o1)c1cccc(Br)c1 | 0 | 8.9µM | ? | 0 | 20µM | -
CC1=[N+]([O-])C(N2CCOCC2)C(O)(c2ccccc2)C1 (configuration not stated) | 0 | 0 | 0 | 0[5.75 µM] | - | 0
COc1ccc(-c2cc(=O)c3c(OC(C)=O)cc(OC(C)=O)cc3o2)cc1 | - | - | ? | - | 0 | -
CCOC(=O)N1CCc2c(sc3nc4n(c(=O)c23)N=C(c2ccc(OC)cc2)CS4)C1 | 0 | 0 | 0 | ? | 0 | 0.47µM
CN(C)CCCN1C(=O)C(O)=C(C(=O)c2cccs2)C1c1cccc([N+](=O)[O-])c1 (configuration not stated) | - | - | - | 0 | - | 0
O=c1c2c(-c3cccs3)csc2ncn1-n1cccc1 | 0 | 0 | - | 0 | - | ?
CCOC(=O)c1sc(NC(=S)NC(=O)c2ccc(OC)cc2)nc1C | 0 | ? | 0 | 2.94µM | 0 | 0
COc1ccccc1NC(=O)c1ccc(C(=O)c2ccccc2)o1 | - | ? | 0 | 0 | 0 | ?
O=C(C[n+]1ccc2ccccc2c1)c1ccc(NC(=O)c2ccccc2)cc1 | 0 | 0 | 0 | 0 | 0 | 13.1µM
Cc1cc(O)c(C(C)C)cc1Cl | - | - | - | 15µM | - | ?
SMILES | NS1 inh | HCV inhibitor | VACV Venus inh | Pf growth 96h | Vaccinia mCherry | Pf growth 48h
O=C(CSCc1ccc(Cl)cc1)Nc1ccc(S(=O)(=O)N2CCCCCC2)cc1 | 0 | 0 | 0 | 13.1µM | 0 | ?
CCn1cc(Cl)c(C(=O)Nc2ccc3c(c2)OCCO3)n1 | - | 0 | 0 | 0 | 0 | 0
OCCCNc1ncnc2sc(-c3ccccc3)cc12 | - | ? | 0 | 0 | 0 | 0
CSc1cccc(NC(=S)N2CCC(N(C)C(C)C)CC2)c1 | 0 | 0 | 0 | ? | 0 | 0
CCC(O)(CC)C(=O)N=Nc1c(O)[nH]c2ccccc12 | - | 0 | 0 | 0[5.75 µM] | 0 | 0
NS(=O)(=O)c1ccc(NC(=O)c2ccc(S(=O)(=O)N3CCc4ccccc43)cc2)cc1 | 0 | ? | ? | ? | ? | 0
O=C1C=C(Nc2ccccc2)c2ccccc2C1=O | 0 | 8.91µM | 7.94µM | 0 | ? | ?
Cn1c(=O)n(CCc2ccccc2)c(=O)c2c1nc1n2CCCN1CCc1ccccc1 | 0 | ? | 0 | - | - | 9.28µM
Cc1cccc(C)c1-n1nnnc1C(C)(C)N1CCN(N=O)CC1 | 0 | 0 | 0 | ? | 0 | 0
COc1ccc(OC)c(-c2csc(NC(=O)CSCC(=O)Nc3cc(C)on3)n2)c1 | - | 0 | - | ? | - | ?
CC(C)N(Cc1nc(-c2ccccc2)no1)C(=O)c1ccc([N+](=O)[O-])cc1 | 0 | 22.4µM | 0 | 0 | 0 | 0
COC(=O)c1sccc1NC(=O)c1c(F)c(F)c(F)c(F)c1F | - | 13µM | 0[7.34 µM] | - | 0[7.34 µM] | -
CCN1CCN(c2ncc(C(=O)Nc3ccccc3C(=O)OC)c3ccccc23)CC1 | 0 | 7.9µM | 0 | ? | ? | ?
Cc1cc(C)c(NS(=O)(=O)c2ccc(-c3cnc(C4CC4)o3)cc2)c(C)c1 | - | - | 0 | - | 0 | -
COc1cc2cnc(-c3ccccc3)c(-c3cc(OC)c(OC)c(OC)c3)c2cc1OC | - | 13µM | ? | 3.7µM | 0 | 10µM
CN1CCN(C(=O)C2CCN(S(=O)(=O)c3cnc[nH]3)CC2)CC1 | 0 | 0 | 0 | 0 | 0 | 0
Fc1ccc(-c2cn(-c3ccccc3)c3[n+]2CCS3)cc1 | 0 | ? | 0 | 0.41µM | 0 | 0.93µM
Cc1ccc(NC(=O)c2ccc(=O)[nH]n2)cc1S(=O)(=O)Nc1ccc(SC(F)F)cc1 | - | 3.16µM | - | - | - | -
COc1cc(NC(=O)COc2ccc(C)c(C)c2)ccc1NC(=O)c1ccco1 | 0 | ? | 0 | 0 | 0 | 7.38µM
CC(=O)c1c(C(C)=O)c(C)n(Cc2ccc(Cl)cc2)c1C | 0 | ? | 0 | 1.5µM | ? | -
CC1=C(C#N)C(c2cccnc2)C2=C(N1)c1ccccc1C2=O (configuration not stated) | 0 | 0 | 0 | 0 | 0 | 0
CN(C)/C=N/n1cnc2ccccc2c1=O | 0 | ? | 0 | 0 | 0 | 0
Cc1nn(Cc2ccccc2)c(C)c1NC(=O)c1cc(C(C)C)on1 | - | - | 0 | - | 0 | -
CC(Oc1ccc2c3c(c(=O)oc2c1)CCCC3)C(=O)NCC1CCC(C(=O)O)CC1 (configuration not stated) | 0 | 0 | - | 0 | - | 0
Cc1ccc(S(=O)(=O)Nc2cc(C(F)(F)F)ccc2N2CCOCC2)cc1 | 0 | 0 | 0 | 13µM | 0 | ?
O=C1N=C(N2CCN(c3ccccc3)CC2)S/C1=C\c1cn[nH]c1-c1ccccc1 | 0 | 0 | 0 | 4.15µM | 0 | ?
CCOC(=O)N1CCc2c(sc3ncn(C)c(=O)c23)C1 | 0 | 0 | 0 | ? | 0 | 0
C#CCOC(=O)C1C2C=CC(C2)C1C(=O)O (configuration not stated) | 0 | 0 | 0 | 0 | 0 | 0
O=C(Nc1cccc(S(=O)(=O)Nc2ccc(Cl)cc2)c1)c1cc2c(s1)CCCC2 | 0 | 11µM | ? | ? | ? | 0
